From PubChem BioAssay (NCATS)
Inconclusive results are not listed. A number with no mark means an inactive call. Active and inactive are the calls of the source. Calls follow the shape of the dose curve; as a rule, active = well fitted inhibition curve with a large enough effect; inconclusive = small, poorly fitted or top-dose-only effect; inactive = flat fitted curve, though single readings scatter.

Target: Ubiquitin carboxyl-terminal hydrolase 1 (Homo sapiens) (UniProt O94782)
Assay: Inhibitors of USP1/UAF1: Pilot qHTS (AID 504865); also: nearly all actives have a fitted effect of over 35% in size;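 as to activity change, negative = inhibition: rhodamine fluorescence freed from ubiquitin-rhodamine substrate followed over time; top concentration of the series differs between compounds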
Conditions: purified USP1/UAF1, Ub-rhodamine cleavage fluorescence; series mostly up to 114 µM; activity change, negative = inhibition: at the top concentration
How it was run: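 Enzyme-free wells gave the negative control, while test wells held 1nM USP1/UAF1 preincubated with compound for 15 min at room temperature. Ub-Rho at 150nM final started the reaction, and fluorescence at 480/540 nm was recorded kinetically.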
% is scaled to controls: 0 for no effect and ±100 for the full control effect; potency is read from the fitted curve at half-maximal effect.

Ubiquitin carboxyl-terminal hydrolase 1 (Homo sapiens), sequence (O94782 whole entry, looked up): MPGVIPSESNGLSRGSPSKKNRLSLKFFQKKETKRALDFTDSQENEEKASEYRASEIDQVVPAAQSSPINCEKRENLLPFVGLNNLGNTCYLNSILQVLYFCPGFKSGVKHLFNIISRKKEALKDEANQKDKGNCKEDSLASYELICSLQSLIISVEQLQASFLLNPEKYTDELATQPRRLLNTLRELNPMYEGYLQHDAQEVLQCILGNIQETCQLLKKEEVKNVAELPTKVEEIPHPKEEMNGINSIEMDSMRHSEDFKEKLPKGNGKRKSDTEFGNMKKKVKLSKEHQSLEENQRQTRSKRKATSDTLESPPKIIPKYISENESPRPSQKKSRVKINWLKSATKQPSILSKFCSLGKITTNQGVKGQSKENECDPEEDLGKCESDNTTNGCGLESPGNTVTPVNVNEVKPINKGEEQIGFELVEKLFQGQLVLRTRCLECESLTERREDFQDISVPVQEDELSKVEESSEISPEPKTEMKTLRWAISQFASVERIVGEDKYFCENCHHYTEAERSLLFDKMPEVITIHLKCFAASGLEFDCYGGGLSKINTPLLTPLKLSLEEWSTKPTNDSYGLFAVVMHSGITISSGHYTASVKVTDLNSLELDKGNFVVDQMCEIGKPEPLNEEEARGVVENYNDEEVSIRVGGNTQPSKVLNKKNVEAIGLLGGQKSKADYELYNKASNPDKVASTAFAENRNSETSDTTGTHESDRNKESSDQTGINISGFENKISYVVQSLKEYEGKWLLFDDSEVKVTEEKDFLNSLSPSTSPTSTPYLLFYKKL

Going from `COc1ccc(-c2cc(=O)c3c(O)c(OC)c(OC)c(OC)c3o2)cc1OC` to `COc1ccc(-c2coc3cc(OC(C)=O)cc(OC(C)=O)c3c2=O)cc1`, the “activity change, negative = inhibition” value falls from -6.6% to -14.6%.

Compared with `COC(=O)C1OC(=O)C2O[C@@]23[C@]2(C)C(OC(C)=O)CC4C(C)(C)C(=O)CC[C@]4(C)C2CC[C@@]13C` (stereo not given in full), `CC(=O)OC1CC(OC(C)=O)[C@]2(C)C(CC(=O)[C@]3(C)C2CC[C@@]2(C)C(C(=O)O)OC(=O)C4OC423)C1(C)C` (stereo not given in full) is higher in “activity change, negative = inhibition” value: -12.5% for the first, -6.74% for the second.

Compared with `CC(=O)OC1CC2C(C)(C)C=CC(=O)[C@@]2(C)C2CC[C@@]3(C)C(c4ccoc4)OC(=O)C4OC43[C@]12C` (stereo not given in full), `CC(=O)OC1CC2C(C)(C)C(=O)[C@@H]3OC3[C@@]2(C)C2CC[C@]3(C)C(=CC(=O)OC3c3ccoc3)[C@]12C` (stereo not given in full) is higher in “activity change, negative = inhibition” value: -13.1% for the first, -12.8% for the second.

Compared with `CCOC(=O)c1c(C)cc(O)c(C=O)c1O`, `Cc1cc(=O)oc2c(O)c(O)ccc12` is higher in “activity change, negative = inhibition” value: -11.9% for the first, -4.39% for the second.

Going from `C[C@@H]1CCC2[C@](C)(CO)C(O)CC[C@@]2(C)[C@@]12CC[C@](CO)(CCO)O2` (stereo not given in full) to `CC12CCC3C(=CCc4cc(O)ccc43)C1CCC2=O` (stereo not given), the “activity change, negative = inhibition” value falls from -7.8% to -13.2%.

Compared with `O=C(/C=C/c1ccccc1)c1ccc(O)cc1`, `COc1ccc(C(=O)c2ccc(O)cc2)c(O)c1O` is lower in “activity change, negative = inhibition” value: -7.25% for the first, -9.76% for the second.

Compared with `CC(Oc1ccccc1)C(=O)NC1C(=O)N2C(C(=O)O)C(C)(C)S[C@@H]12` (stereo not given in full), `CC(=O)O[C@](C)(CCC=C(C)C)C1CC=C(C)CC1` (stereo not given in full) is lower in “activity change, negative = inhibition” value: -5.55% for the first, -6.78% for the second.

`COC1=CC(=O)C(C(=O)c2ccccc2)=CC1=O` was tested, and the Potency was 25.1 µM (active).
